This is part of a sample that, as a whole, favours compounds with a hit. Of some 79,000 tested, about 15% had one in any assay. Unmarked numbers belong to inactive results. The source made the active and inactive calls. Cut-off read from the data, not from the text of the source: active = growth inhibition above about 70%; inactive = the rest.
assay: NCI Yeast Anticancer Drug Screen. Data for the mlh1 strain (AID 171);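 note: 0% = growth of vehicle-treated control cultures of the same strain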; conditions: S. cerevisiae mlh1 strain growth inhibition; at 33.0 µM; hits give high values
How it was run: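 Measured: yeast growth. Reference: vehicle-treated controls. Organism: strain with a defined alteration affecting DNA damage repair or cell cycle control, treated with compound.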

| Compound | growth inhibition |
| --- | --- |
| O=C1/C(=C/c2ccccc2)CCCC1CN1CCCCC1 (stereo not given) | 34% |
| C#CCN(Cc1ccc2nc(N)[nH]c(=O)c2c1)c1ccc(C(=O)NC(CCC(=O)O)C(=O)O)cc1 (stereo not given) | 41% |
| CCOC1(c2cccc([N+](=O)[O-])c2)c2ccccc2Oc2ccccc21 | 3% |
| O=C(O)CNC(=S)Nc1ccccc1 | 53% |
| N/C(=N/N=C/c1cc(Br)cc(Br)c1O)NO | 93% (active) |
| C[Si](C)(C)/C=C/CCNC(C#N)c1ccccc1 (stereo not given) | 33% |
| CCCCCCCCCCCCCCCCOP(=O)(O)OCC(N)C(=O)O (stereo not given) | 97% (active) |
| CC1=C(C(=O)NCc2ccccc2)C(c2ccccc2)C(C(=O)NCc2ccccc2)=C(C)N1 | 8% |
| O=[N+]([O-])c1cc(S(=O)(=O)Nc2ccccc2)ccc1Nc1ccccc1 | 91% (active) |
| CCOC(=O)C(Br)C(Br)c1ccccc1Cl (stereo not given) | 99% (active) |
| CCOC(=O)C1=C(C)NC(C)=C(C(=O)OCCNC(=O)c2ccc(N=[N+]=[N-])cc2)C1c1ccccc1C(F)(F)F (stereo not given) | 9% |
| Cc1cc(C)c(NC(=S)NC(=O)c2ccccc2)cc1C | 34% |
| CNCCCNc1c2ccccc2nc2cccc([N+](=O)[O-])c12 | 94% (active) |
| COc1c(O)c(C=O)c(Br)c(C=O)c1O | 43% |
| Cc1c(C)c(C)c(CSC(=N)N)c(C)c1C | 77% (active) |
| CNC(=O)OCc1c(COC(=O)NC)c(-c2ccc(Cl)cc2)n2c1CCC2 | 10% |
| CC(=O)OC1CC2C(C)(C)C(=O)C=C[C@]2(C)C2CCC3(C)C(=CCC3[C@H](CO)C[C@H](O)C(=O)C(C)(C)O)[C@]12C (stereo not given in full) | 86% (active) |
| CCCCCCOC(=O)NCCOC(=O)Nc1ccccc1 | 4% |

| Compound | growth inhibition |
| --- | --- |
| C[C](C)(C)[Ge]([O][Ge]([c]1ccccc1)[c]1ccccc1)([O][Ge]([c]1ccccc1)[c]1ccccc1)[C](C)(C)C | 66% |
| CCc1c(Cl)c(C)cc(O)c1Cl | 19% |
| Cc1nc(Nc2ccccc2[N+](=O)[O-])sc1C(=O)CC(=O)C(=O)Nc1c(C(C)C)cccc1C(C)C | 5% |
| CCCCCCC(O)CNCc1ccnc2ccc(OC)cc12 (stereo not given) | 18% |
| Cc1c2cccc(Sc3ccccc3)c2c2c3c(cccc13)[S+](c1ccccc1)C2 (stereo not given) | 96% (active) |
| C=C1CCC(O)C/C1=C/C=C1\CCCC2(C)C1CCC2C(C)CCCC(C)C (stereo not given) | -5% |
| NC1=NNC2(C(N)=N1)c1ccccc1-c1ccccc12 | 53% |
| COc1cc2cc3c4cc(OC)c(OC)cc4cc[n+]3c(C)c2cc1OC | -39% |
| COC(=O)NC1C(C)OC(OC2C/C=C(/C)C3C=CC4C(OC5CC(OC6CC(O)C(OC7CC(O)C(OC)C(C)O7)C(C)O6)C(O)C(C)O5)C(C)CC(C)C4C3(C)/C(O)=C3\C(=O)OC4(CC(C)C(CO)=CC4/C=C\2C)C3=O)CC1(C)[N+](=O)[O-] (stereo not given) | 3% |
| O=C1CSC(c2cccc(Cl)c2)N1c1ccc(-c2ccc(-n3c(-c4ccccc4)nc4ccccc4c3=O)cc2)cc1 (stereo not given) | 24% |
| CCOC(=O)C(C(=O)OCC)=P(c1ccccc1)(c1ccccc1)c1ccccc1 | 1% |
| COc1ccc(N=CN(C)C)c(C)c1 | 93% (active) |
| Cc1cc(S(=O)(=O)Nc2nnc3cnc4ccccc4n23)c(S)cc1Cl | 13% |
| O=C(Oc1ccc2c(c1)CN(Cc1ccccc1)CO2)c1ccccc1 | 4% |
| CN(C)[C@@H]1C(=O)C(C(N)=O)=C(O)[C@@]2(O)C(=O)C3=C(O)c4c(O)cccc4C[C@H]3C[C@@H]12 | 97% (active) |
| Cc1nc2c(Br)cc(Br)cc2c(=O)n1-c1ccccc1NC1OCC(O)C(O)C1O (stereo not given) | 36% |
| Cc1cc(N(CCOS(C)(=O)=O)CCOS(C)(=O)=O)ccc1C=Nc1ccc(-c2nc(Cc3ccccc3)sc2C)cc1 | 92% (active) |

same assay, conditions: S. cerevisiae mlh1 strain growth inhibition; at 100.0 µM; hits give high values

| Compound | growth inhibition |
| --- | --- |
| O=C1/C(=C/c2ccccc2)CCCC1CN1CCCCC1 (stereo not given) | 38% |
| C#CCN(Cc1ccc2nc(N)[nH]c(=O)c2c1)c1ccc(C(=O)NC(CCC(=O)O)C(=O)O)cc1 (stereo not given) | 55% |
| CCOC1(c2cccc([N+](=O)[O-])c2)c2ccccc2Oc2ccccc21 | 10% |
| O=C(O)CNC(=S)Nc1ccccc1 | 93% (active) |
| N/C(=N/N=C/c1cc(Br)cc(Br)c1O)NO | 97% (active) |
| C[Si](C)(C)/C=C/CCNC(C#N)c1ccccc1 (stereo not given) | 95% (active) |
| CCCCCCCCCCCCCCCCOP(=O)(O)OCC(N)C(=O)O (stereo not given) | 97% (active) |
| CC1=C(C(=O)NCc2ccccc2)C(c2ccccc2)C(C(=O)NCc2ccccc2)=C(C)N1 | 96% (active) |
| O=[N+]([O-])c1cc(S(=O)(=O)Nc2ccccc2)ccc1Nc1ccccc1 | 79% (active) |
| CCOC(=O)C(Br)C(Br)c1ccccc1Cl (stereo not given) | 99% (active) |
| CCOC(=O)C1=C(C)NC(C)=C(C(=O)OCCNC(=O)c2ccc(N=[N+]=[N-])cc2)C1c1ccccc1C(F)(F)F (stereo not given) | 28% |
| Cc1cc(C)c(NC(=S)NC(=O)c2ccccc2)cc1C | 32% |
| CNCCCNc1c2ccccc2nc2cccc([N+](=O)[O-])c12 | 97% (active) |
| COc1c(O)c(C=O)c(Br)c(C=O)c1O | 95% (active) |
| Cc1c(C)c(C)c(CSC(=N)N)c(C)c1C | 98% (active) |
| CNC(=O)OCc1c(COC(=O)NC)c(-c2ccc(Cl)cc2)n2c1CCC2 | 98% (active) |
| CC(=O)OC1CC2C(C)(C)C(=O)C=C[C@]2(C)C2CCC3(C)C(=CCC3[C@H](CO)C[C@H](O)C(=O)C(C)(C)O)[C@]12C (stereo not given in full) | 92% (active) |
| CCCCCCOC(=O)NCCOC(=O)Nc1ccccc1 | 6% |

| Compound | growth inhibition |
| --- | --- |
| C[C](C)(C)[Ge]([O][Ge]([c]1ccccc1)[c]1ccccc1)([O][Ge]([c]1ccccc1)[c]1ccccc1)[C](C)(C)C | 68% |
| CCc1c(Cl)c(C)cc(O)c1Cl | 82% (active) |
| Cc1nc(Nc2ccccc2[N+](=O)[O-])sc1C(=O)CC(=O)C(=O)Nc1c(C(C)C)cccc1C(C)C | 5% |
| CCCCCCC(O)CNCc1ccnc2ccc(OC)cc12 (stereo not given) | 35% |
| Cc1c2cccc(Sc3ccccc3)c2c2c3c(cccc13)[S+](c1ccccc1)C2 (stereo not given) | 93% (active) |
| C=C1CCC(O)C/C1=C/C=C1\CCCC2(C)C1CCC2C(C)CCCC(C)C (stereo not given) | 18% |
| NC1=NNC2(C(N)=N1)c1ccccc1-c1ccccc12 | 97% (active) |
| COc1cc2cc3c4cc(OC)c(OC)cc4cc[n+]3c(C)c2cc1OC | -49% |
| COC(=O)NC1C(C)OC(OC2C/C=C(/C)C3C=CC4C(OC5CC(OC6CC(O)C(OC7CC(O)C(OC)C(C)O7)C(C)O6)C(O)C(C)O5)C(C)CC(C)C4C3(C)/C(O)=C3\C(=O)OC4(CC(C)C(CO)=CC4/C=C\2C)C3=O)CC1(C)[N+](=O)[O-] (stereo not given) | -2% |
| O=C1CSC(c2cccc(Cl)c2)N1c1ccc(-c2ccc(-n3c(-c4ccccc4)nc4ccccc4c3=O)cc2)cc1 (stereo not given) | 42% |
| CCOC(=O)C(C(=O)OCC)=P(c1ccccc1)(c1ccccc1)c1ccccc1 | 92% (active) |
| COc1ccc(N=CN(C)C)c(C)c1 | 96% (active) |
| Cc1cc(S(=O)(=O)Nc2nnc3cnc4ccccc4n23)c(S)cc1Cl | 43% |
| O=C(Oc1ccc2c(c1)CN(Cc1ccccc1)CO2)c1ccccc1 | 37% |
| CN(C)[C@@H]1C(=O)C(C(N)=O)=C(O)[C@@]2(O)C(=O)C3=C(O)c4c(O)cccc4C[C@H]3C[C@@H]12 | 99% (active) |
| Cc1nc2c(Br)cc(Br)cc2c(=O)n1-c1ccccc1NC1OCC(O)C(O)C1O (stereo not given) | 92% (active) |
| Cc1cc(N(CCOS(C)(=O)=O)CCOS(C)(=O)=O)ccc1C=Nc1ccc(-c2nc(Cc3ccccc3)sc2C)cc1 | 97% (active) |

Source: PubChem BioAssay (NCI)
